HSP90 refold inh: blocks HSP90-mediated luciferase refolding in reticulocyte lysate; Rabbit reticulocyte lysate, luciferase refolding luminescence, 3 h; inhibition, % at 5.6 µM; 290,000 tested, 0.91% active; AID 1789;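 active means inhibition above the screen-wide mean plus 3 SD, computed separately per campaign, cut at about 16% in these data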;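 further: 0% = DMSO wells and 100% = 60 µM geldanamycin wells; inhibitors lower the luminescence because luciferase stays unfolded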
STAT1 blocker: STAT1 signaling inhibition | NIH 3T3 STAT1-luciferase reporter, IFN-gamma, luminescence | inhibition, % at 5.5 µM | 200,000 tested, 0.35% active | AID 920;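 active means inhibition above a set limit, the mean inhibition across all tested compounds plus 3 SD, cut at about 34% in these data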;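 further: 0% = IFN-gamma with DMSO and 100% = IFN-gamma with 300 µM nifuroxazide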
HSF1 inhib: HSF1 inhibition. activity change, negative = inhibition, % at 7.5 µM (by protocol). NIH3T3-HGL HSE-luciferase, MG132-induced, luminescence 8 h; hits give low values. 300,000 tested, 0.77% active;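 active means more than half of replicate wells show activity change below -50%, luminescence cut by over half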;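 further: luciferase reports HSF-1 transcriptional activity via heat shock element; 0% = median of DMSO wells and -100% = zero luminescence signal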
C8 TRAIL sens: sensitizes caspase-8 expressing cells to TRAIL | NB7+C8 cells + TRAIL, ATPlite viability luminescence | inhibition (viability loss, TRAIL sensitization), % at 10 µM | 360,000 tested, 1% active;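 active means compounds causing at least 50% loss of cell viability in the single-dose screen, relative to plate controls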
PPC-1+TRAIL kill: compounds killing PPC-1 cancer cells with TRAIL present (potentiator screen, no TRAIL-free arm) | PPC-1 cells + TRAIL, ATPLite viability luminescence | cell killing (% activity), % at 4 µM or 5 µM | 220,000 tested, 0.41% active;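 active means cell killing above 50% in the first pass at 4 µM, then a duplicate retest at 5 µM averaging 50% or more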;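 further: plate controls were cells with TRAIL plus DMSO for no effect and medium-only wells lacking cells for full effect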
STAT3 blocker: inhibitors of IL-6 induced STAT3 signaling; U3A cells, IL-6 STAT3-luciferase reporter, luminescence; host cell line lacks STAT1; inhibition, % at 5.5 µM; 190,000 tested, 0.89% active;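 active means inhibition above the mean inhibition across all screened compounds plus 3 SD, cut at about 44% in these data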;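 further: 0% = DMSO only wells and 100% = 100 µM nifuroxazide control wells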
* marks the source's active call; other numbers are inactive results. Most compounds without a hit are left out; they make up all but 2.4% or so of the library.

`O=C(c1ccc(F)cc1F)N1CCN(c2ccccn2)CC1` gave HSP90 refold inh 1.8, HSF1 inhib -1.2 and C8 TRAIL sens 4.3.
For COc1ccc(CNC(=O)C2CCN(S(=O)(=O)c3ccc(N4CCCC4=O)cc3)CC2)cc1 the results were C8 TRAIL sens 0.1.
`COc1cc([N+](=O)[O-])ccc1NC(=O)CN1C(=O)NC2(CCCCC2C)C1=O` (centres undefined) gave C8 TRAIL sens -17.4.
For Cc1ccc(NC(C(=O)c2ccccc2)c2ccccc2)cc1 (centres undefined) the results were C8 TRAIL sens 10.6.
Screening Cc1ccc(C=Nc2ccccc2C(N)=O)o1 returned HSP90 refold inh 0.8, STAT1 blocker -39.5, HSF1 inhib 26.1, C8 TRAIL sens -5.2, PPC-1+TRAIL kill 35.3 and STAT3 blocker 3.4.
Screening O=C(OCn1ncc(Br)c(Br)c1=O)c1ccccc1Cl returned HSP90 refold inh 5.0, STAT1 blocker 2.9, HSF1 inhib -73.8*, C8 TRAIL sens 93.2*, PPC-1+TRAIL kill 31.1 and STAT3 blocker 12.1.
For Cc1cccnc1NC(=O)Cn1nc([N+](=O)[O-])cc1C the results were HSP90 refold inh 2.3, STAT1 blocker -0.9, HSF1 inhib -5.2, C8 TRAIL sens -10.8, PPC-1+TRAIL kill -4.6 and STAT3 blocker 7.0.
`Cc1ccc(S(=O)(=O)n2c(N)nc3ccccc32)cc1` gave HSP90 refold inh -1.6, HSF1 inhib -3.7 and C8 TRAIL sens 0.8.
Screening O=c1oc2c(O)cccc2cc1-c1nc2ccccc2[nH]1 returned HSP90 refold inh 11.3, HSF1 inhib 10.1 and C8 TRAIL sens 69.1*.
For Cc1cc(Nc2ccc3c(c2)OCCO3)c2cc(Cl)ccc2n1 the results were HSP90 refold inh -1.5, STAT1 blocker -2.5, HSF1 inhib -57.5*, C8 TRAIL sens -3.7, PPC-1+TRAIL kill 28.2 and STAT3 blocker 7.5.
Screening CCCCS(=O)(=O)/C=C\C1C2C=CC(C2)C1S(=O)(=O)CCCC (centres undefined) returned HSP90 refold inh 2.6, STAT1 blocker -0.2, HSF1 inhib -3.2, C8 TRAIL sens -10.4, PPC-1+TRAIL kill 7.8 and STAT3 blocker 4.8.
For CC(=O)Nc1ccc(C=NNc2nnc(NN=Cc3ccc(NC(C)=O)cc3)c3ccccc23)cc1 the results were C8 TRAIL sens 64.1*.
Screening CC1=C(C(=O)Nc2ccccc2C)C(c2cccs2)NC(=S)N1 (centres undefined) returned HSP90 refold inh -3.2, STAT1 blocker -14.6, HSF1 inhib -50.8*, C8 TRAIL sens -7.9, PPC-1+TRAIL kill -1.7 and STAT3 blocker -5.2.
For COc1ccc(C)cc1Nc1nc(N)c2ccccc2n1 the results were HSP90 refold inh 4.6, HSF1 inhib 4.5 and C8 TRAIL sens -4.9.
c1ccc2c(Nc3nc(-c4ccncc4)nc4ccccc34)cccc2c1 was read as HSP90 refold inh -1.8, HSF1 inhib -86.8*, C8 TRAIL sens 24.9 and PPC-1+TRAIL kill 17.2.
Screening Cc1cccc(NC(=O)CCc2ccc(N3C(N)=NC(N)=NC3(C)C)cc2)c1 returned C8 TRAIL sens 79.8*.
`CCCOc1ccc(N2CC(C(=O)NC(C)C)CC2=O)cc1` (centres undefined) gave HSP90 refold inh -1.0, STAT1 blocker -6.2, HSF1 inhib -59.6*, C8 TRAIL sens -0.6, PPC-1+TRAIL kill -9.5 and STAT3 blocker -2.2.
For CCOc1ccccc1-c1cncc(NC)n1 the results were C8 TRAIL sens -13.2.
Screening CCc1cc2c(N=Nc3c(O)[nH]c4ccccc34)ncnc2s1 returned HSP90 refold inh -7.8, STAT1 blocker 1.8, HSF1 inhib -2.7, C8 TRAIL sens -5.8, PPC-1+TRAIL kill -0.3 and STAT3 blocker -31.1.
Brc1ccccc1/C=N/Nc1ccc2ccccc2n1 was read as HSP90 refold inh -2.7, STAT1 blocker -63.8, HSF1 inhib 8.6, C8 TRAIL sens 20.0, PPC-1+TRAIL kill 5.5 and STAT3 blocker -24.7.
COC(=O)C1=C(C(=O)OC)[C@@H]2N(Cc3ccccc3)c3ccccc3[C@@]23C[C@@H](C(=O)OC)N(C(=O)c2cccs2)C3=N1 was read as HSF1 inhib 1.3, C8 TRAIL sens 54.2* and PPC-1+TRAIL kill 5.2.
CCCn1c(=O)c2c(nc3n2CCCN3CCc2ccccc2)n(C)c1=O was read as HSP90 refold inh 0.0, HSF1 inhib -5.9 and C8 TRAIL sens 7.5.
`COc1ccc(C(=O)NCCn2cc(SCC(=O)Nc3nnc(C)s3)c3ccccc32)cc1` gave HSP90 refold inh 16.6*, STAT1 blocker -11.3, HSF1 inhib -35.0, C8 TRAIL sens -1.0 and STAT3 blocker -16.1.
`CCc1ccc(Nc2nnc(SCC(=O)c3c(N)n(C4CC4)c(=O)[nH]c3=O)s2)cc1` gave C8 TRAIL sens 60.8*.
For CCOC(=O)c1c(C)n(C)c2ccc(OC)c(NC(=O)CN3CCSCC3)c12 the results were HSP90 refold inh -0.6, STAT1 blocker 3.9, HSF1 inhib -90.7*, C8 TRAIL sens -7.3, PPC-1+TRAIL kill 11.9 and STAT3 blocker 6.2.
COc1ccc(-c2noc([C@@H]3O[C@H](CO)[C@H](O)[C@H](O)[C@H]3O)n2)cc1OC was read as C8 TRAIL sens -12.6.
Cn1c(=O)n(CCc2ccccc2)c(=O)c2c1nc1n2CCCN1CCc1ccccc1 was read as HSP90 refold inh -0.9, STAT1 blocker -3.2, HSF1 inhib 6.6, C8 TRAIL sens 44.7*, PPC-1+TRAIL kill 7.9 and STAT3 blocker 1.9.
COc1ccccc1NC(=O)CSc1ccc(-c2ccc(-n3ccnc3)cc2)nn1 was read as HSF1 inhib -8.1 and C8 TRAIL sens 51.2*.
Cc1ccc(S(=O)(=O)N2CC3(O)CN(C(=O)OC(C)C)N(C(=O)OC(C)C)CC3(OC(=O)NCc3ccccc3F)C2)cc1 (centres undefined) was read as C8 TRAIL sens 0.3.
`CCCNC(=O)C1(C)CCCN(Cc2ccccc2N(C)C)C1` (centres undefined) gave C8 TRAIL sens 11.8.
For O=C(N/N=C/c1ccc(F)cc1)c1ccc(OCc2ccccc2)cc1 the results were HSP90 refold inh -3.0, HSF1 inhib -75.0*, C8 TRAIL sens -12.7 and PPC-1+TRAIL kill 16.4.
Screening CCC(=O)CCC(=O)c1ccc2ccccc2c1 returned HSP90 refold inh -1.1, STAT1 blocker -2.4, HSF1 inhib -57.9*, C8 TRAIL sens 11.3, PPC-1+TRAIL kill 20.3 and STAT3 blocker 28.1.
Screening O=[N+]([O-])c1ccc(N=Cc2sc3ccccc3c2O)cc1 returned HSP90 refold inh 14.8, STAT1 blocker -1.9, HSF1 inhib -84.1*, C8 TRAIL sens 19.1, PPC-1+TRAIL kill 32.1 and STAT3 blocker -11.2.
Screening O=C(c1ccncc1)N1CCN(c2ccc(F)cc2)CC1 returned HSP90 refold inh -2.5, STAT1 blocker 9.2, HSF1 inhib -65.9*, C8 TRAIL sens 0.2, PPC-1+TRAIL kill -7.7 and STAT3 blocker -0.2.
Screening Cn1c(/N=C/c2ccc3c(c2)OCO3)nc2ccccc21 returned HSP90 refold inh 2.5, STAT1 blocker -1.8, HSF1 inhib -1.3, C8 TRAIL sens -4.1, PPC-1+TRAIL kill 1.9 and STAT3 blocker -6.3.
Screening Cc1ccc(-c2cn3nc(C)c(C)nc3n2)cc1 returned HSP90 refold inh 1.4, STAT1 blocker -13.7, HSF1 inhib -10.8, C8 TRAIL sens 32.1, PPC-1+TRAIL kill 28.4 and STAT3 blocker -4.4.
Cc1onc(-c2ccccc2Cl)c1C(=O)Nc1ccc(OCC(=O)N2CCOCC2)cc1 was read as HSP90 refold inh 5.3, STAT1 blocker 10.8, HSF1 inhib -84.9*, C8 TRAIL sens 2.1, PPC-1+TRAIL kill 3.7 and STAT3 blocker 15.5.
`Cc1ccc(-n2c(C)cc(C3=NNC(=NC4CC4)SC3)c2C)cc1C` gave HSP90 refold inh 6.0, STAT1 blocker -23.7, HSF1 inhib 5.9, C8 TRAIL sens 64.3*, PPC-1+TRAIL kill 22.8 and STAT3 blocker -10.3.
